This note sets out measurements from PubChem BioAssay (Tox21).

Inconclusive results are not listed. Where a call stands in place of a potency, no number is given. Unmarked numbers belong to inactive results. The source made the active and inactive calls. The call rests on the fitted dose curve; in most records, active means well fitted curve in the direction sought with a large enough effect in the repeat runs; inconclusive means weak or mixed curves; inactive means no such curve, though single readings can be large; an effect the other way counts as inactive or inconclusive.

The first assay can be described thus: A CellTox Green Cytotoxicity Assay to monitor cytotoxicity in HepG2 cells - 8 hour (AID 1224890). Further: nearly all actives have a fitted effect of over 45% in size. The conditions noted are these: CellTox Green fluorescence; series mostly up to 76.8 µM; cytotoxicity increase: at the top concentration. The procedure, abridged:
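HepG2 cells were seeded together with the CellTox Green dye at 600 cells/well, left 5 h at 37 C/5% CO2, then given compounds in DMSO. Fluorescence from dye bound to dead-cell DNA was read repeatedly over 40 h of treatment at 37 C.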
With `CCCCN(CCCC)CCCC`, the Potency entry was “inactive”.
Still for that read-out and setting: under `CCOC(=O)NNc1nncc2ccccc12` stands “inactive”; under `C[Si](O[Si](C)(C)C)O[Si](C)(C)C`, “inactive”.
Take `N[C@@H](Cc1cc(I)c(Oc2cc(I)c(O)c(I)c2)c(I)c1)C(=O)O`: the Potency entry is “inactive”.
Same read-out and setting: under `O=C(O)c1ccccc1C(c1ccc(O)cc1)c1ccc(O)cc1` stands “inactive”.
`CCCCCCCCC/C=C/CC1CC(=O)OC1=O` (stereo unspecified): the Potency result was “inactive”.
On to `C#C[C@]1(O)CC[C@H]2[C@@H]3CCC4=CC(=O)CC[C@@H]4[C@H]3CC[C@@]21C`, for which the Potency entry was “inactive”.
On the same count and under the same terms, the value for `CCCCCC(N)=O` was “inactive”.
On to `O=C(O)c1ccc(C(=O)O)cc1`, for which the “cytotoxicity increase” value was 3.11%.
With `CC1CCC(C(C)C)C(O)C1` (stereo unspecified), the Potency entry was “inactive”.
As to `CC1CCC2CC1C2(C)C` (stereo unspecified), the Potency result was “inactive”.
The same measure, in the same setting: the value for `CSCCC=O` was “inactive”.
`OCCOCCOCCO`: the Potency result was “inactive”.
Still for that read-out and setting: under `O=c1[nH]nnc2ccccc12` stands “inactive”; under `CC(=O)CC(=O)Nc1ccccc1C`, “inactive”.
Same read-out and setting: under `CN(C)CCC(c1ccccc1)c1ccccn1` (stereo unspecified) stands “inactive”; under `CCCCCC/C(C=O)=C\c1ccccc1`, “inactive”.
`Nc1ccccc1[N+](=O)[O-]`: the Potency result was “inactive”.
On the same count and under the same terms, the value for `C=C(C)C(=O)O[C@H]1C[C@@H]2CC[C@@]1(C)C2(C)C` was “inactive”; that for `OCC(CO)(CBr)CBr` was “inactive”; that for `CC(=O)Nc1ccccc1` was “inactive”.
Still for that read-out and setting: under `CCCCOC(=O)COc1ccc(Cl)cc1Cl` stands “inactive”.
On the same count and under the same terms, under `CCCCC(CC)COC(=O)CCCCC(=O)OCC(CC)CCCC` (stereo unspecified) stands “inactive”.
With `C[C@H]1C[C@H]2[C@@H]3CCC4=CC(=O)C=C[C@]4(C)[C@@]3(F)[C@@H](O)C[C@]2(C)[C@@]1(O)C(=O)CO`, the Potency result was “inactive”.
On the same count and under the same terms, the value for `O=P(OC(CCl)CCl)(OC(CCl)CCl)OC(CCl)CCl` was “inactive”; that for `Cc1ccc(N(C)C)cc1` was “inactive”; that for `COc1ccc(NC(C)=O)cc1N` was “inactive”.
Still for that read-out and setting: under `C/C=C1/CC2C=CC1C2` (stereo unspecified) stands “inactive”; under `C#CCN(C)Cc1ccccc1`, “inactive”; under `C=C(C)C(=O)OCCOCCOCCOC(=O)C(=C)C`, “inactive”.
Same read-out and setting: the value for `CC(C)CC(=O)CC(C)C` was “inactive”; that for `CCC(O)OCCCOC` (stereo unspecified) was “inactive”.
Take `OCc1cccnc1`: the Potency result was “inactive”.
Take `CC1=CCC2CC1C2(C)C` (stereo unspecified): the Potency result was “inactive”.
Still for that read-out and setting: the value for `O=C(O)c1ccc2c(c1)C(=O)OC2=O` was “inactive”.
With `CCCCCOC(C)=O`, the Potency result was “inactive”.
As to `O=C=NCCCCCCN=C=O`, the Potency entry is “inactive”.
Same read-out and setting: under `CCc1ccc(CCOc2ccc(CC3SC(=O)NC3=O)cc2)nc1` (stereo unspecified) stands “inactive”.

Another assay is described as follows: qHTS assay to identify small molecule antagonists of the estrogen receptor alpha (ER-alpha) signaling pathway using the BG1 cell line in the presence of 0.1 nM 17-beta-estradiol - cell viability counter screen (AID 1259241). Further: nearly all actives have a fitted effect of over 40% in size. The conditions noted are these: VM7Luc4E2 (BG1) viability, CellTiter-Fluor protease, 22 h, 0.1 nM estradiol agonist added; series mostly up to 92.4 µM; activity change, negative = cytotoxicity: at the top concentration. In short, it runs like this:
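CellTiter-Fluor read (30 min, 37C) on ER-alpha/ERE-luc VM7Luc4E2 cells; 22 hr compound treatment; agonist 0.1 nM E2 final; same-well multiplex.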
Take `CCCCN(CCCC)CCCC`: the Potency entry is “inactive”.
As to `N[C@@H](Cc1cc(I)c(Oc2cc(I)c(O)c(I)c2)c(I)c1)C(=O)O`, the Potency result was “inactive”.
With `O=C(O)c1ccccc1C(c1ccc(O)cc1)c1ccc(O)cc1`, the Potency result was “inactive”.
On to `CCCCCCCCC/C=C/CC1CC(=O)OC1=O` (stereo unspecified), for which the Potency entry was “inactive”.
Take `C#C[C@]1(O)CC[C@H]2[C@@H]3CCC4=CC(=O)CC[C@@H]4[C@H]3CC[C@@]21C`: the Potency result is “inactive”.
For `CCCCCC(N)=O`, the Potency result was “inactive”.
The same measure, in the same setting: the value for `O=C(O)c1ccc(C(=O)O)cc1` was “inactive”; that for `CC1CCC(C(C)C)C(O)C1` (stereo unspecified) was “inactive”.
Regarding `CC1CCC2CC1C2(C)C` (stereo unspecified), the Potency entry is “inactive”.
As for `CSCCC=O`, the Potency entry is “inactive”.
With `OCCOCCOCCO`, the Potency entry was “inactive”.
Still for that read-out and setting: under `O=c1[nH]nnc2ccccc12` stands “inactive”; under `CC(=O)CC(=O)Nc1ccccc1C`, “inactive”; under `CN(C)CCC(c1ccccc1)c1ccccn1` (stereo unspecified), “inactive”.
With `OCC(CO)(CBr)CBr`, the Potency entry was “inactive”.
Still for that read-out and setting: the value for `CC(=O)Nc1ccccc1` was “inactive”.
Regarding `CCCCOC(=O)COc1ccc(Cl)cc1Cl`, the Potency entry was “inactive”.
`COc1ccc(NC(C)=O)cc1N`: the Potency entry was “inactive”.
For the molecule `C#CCN(C)Cc1ccccc1`, the Potency entry was “inactive”.
The same measure, in the same setting: the value for `CC(C)CC(=O)CC(C)C` was “inactive”.
With `CCC(O)OCCCOC` (stereo unspecified), the Potency entry is “inactive”.
The same measure, in the same setting: the value for `OCc1cccnc1` was “inactive”.
As for `O=C(O)c1ccc2c(c1)C(=O)OC2=O`, the Potency entry is “inactive”.
With `CCCCCOC(C)=O`, the Potency entry is “inactive”.

A short description of a further assay: qHTS assay to identify small molecule antagonists of the androgen receptor (AR) signaling pathway using the MDA cell line in the presence of 0.5 nM R1881 - cell viability counter screen (AID 1259242). Further: nearly all actives have a fitted effect of over 45% in size. The conditions noted are these: MDA-kb2 viability, CellTiter-Fluor protease fluorescence, 16 h; series mostly up to 92.4 µM; viability change, negative = cytotoxic: at the top concentration. In short, it runs like this: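 MDA-kb2 cells (human breast carcinoma, stably carrying MMTV-luciferase reporter) were exposed to compounds with 0.5 nM R1881 (final) for 16 hr at 37C, 0% CO2; viability then read as live-cell protease fluorescence (CellTiter-Fluor, 30 min) in the same wells.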
For the molecule `CCCCN(CCCC)CCCC`, the result was inactive.
Turning to `C[Si](O[Si](C)(C)C)O[Si](C)(C)C`, the result was inactive.
Regarding `N[C@@H](Cc1cc(I)c(Oc2cc(I)c(O)c(I)c2)c(I)c1)C(=O)O`, the outcome was inactive.
As for `CCCCCC(N)=O`, the result was inactive.
Still for that read-out and setting: under `CC1CCC(C(C)C)C(O)C1` (stereo unspecified) stands “inactive”; under `CC1CCC2CC1C2(C)C` (stereo unspecified), “inactive”.
On the same count and under the same terms, the value for `OCCOCCOCCO` was “inactive”; that for `O=c1[nH]nnc2ccccc12` was “inactive”; that for `CC(=O)CC(=O)Nc1ccccc1C` was “inactive”.
`CN(C)CCC(c1ccccc1)c1ccccn1` (stereo unspecified): the result was inactive.
As for `CCCCCC/C(C=O)=C\c1ccccc1`, the result was inactive.
With `C=C(C)C(=O)O[C@H]1C[C@@H]2CC[C@@]1(C)C2(C)C`, the “viability change, negative = cytotoxic” value was 1.07%.
Turning to `CCCCOC(=O)COc1ccc(Cl)cc1Cl`, the outcome was inactive.
Still for that read-out and setting: under `CCCCC(CC)COC(=O)CCCCC(=O)OCC(CC)CCCC` (stereo unspecified) stands “inactive”.
On the same count and under the same terms, the value for `C[C@H]1C[C@H]2[C@@H]3CCC4=CC(=O)C=C[C@]4(C)[C@@]3(F)[C@@H](O)C[C@]2(C)[C@@]1(O)C(=O)CO` was “inactive”.
Still for that read-out and setting: under `Cc1ccc(N(C)C)cc1` stands “inactive”.
As to `COc1ccc(NC(C)=O)cc1N`, the outcome was inactive.
Still for that read-out and setting: the value for `C/C=C1/CC2C=CC1C2` (stereo unspecified) was “inactive”; that for `C#CCN(C)Cc1ccccc1` was “inactive”.
On to `C=C(C)C(=O)OCCOCCOCCOC(=O)C(=C)C`, for which the result was inactive.
Same read-out and setting: under `CCC(O)OCCCOC` (stereo unspecified) stands “inactive”.
Still for that read-out and setting: the value for `O=C(O)c1ccc2c(c1)C(=O)OC2=O` was “inactive”.
With `CCCCCOC(C)=O`, the outcome was inactive.
Still for that read-out and setting: under `CCc1ccc(CCOc2ccc(CC3SC(=O)NC3=O)cc2)nc1` (stereo unspecified) stands “inactive”.
